According to the supplement of paper PMC10849652:
Of roughly 8,800 targets only a part is listed; those with a hit were picked by preference. About 0.5% of all pairs of compound and target were hits. Unmarked numbers belong to inactive results.

Tests used:
Assay in all cases: log2 fold change, soluble protein after heating vs DMSO (PISA); higher = thermal stabilisation; K562 lysate, 10 uM; active = over 0.2 and 3.5 SD of the protein, either way, in both replicates (recomputed)
[1] = compound: C=CC(=O)N1CCC[C@@H](n2nc(-c3ccc(Oc4ccccc4)cc3)c3c(N)ncnc32)C1 [ibrutinib]
In short: (§1)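 To prepare the extract, K562 pellets were dounce-homogenised in PBS pH 7.4 with 1 mM MgCl2, giving crude material at 1 mg/mL protein. This was treated with 10 μM compound for 30 min, then heated in aliquots for 3 min over 48°C-58°C before pooling and addition of NP-40 to 0.5% at 4°C. Centrifugation at 21,000xg for 90 min left soluble protein in the supernatant, which TMTpro 16plex LC-MS/MS quantified with equalised channel sums. Results are log-two fold changes in thermal stability compared with solvent controls, from duplicates.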

[2] = compound: CC(=O)c1cnc2ccc(-c3cc(Cl)c(O)c(Cl)c3)nc2c1N[C@H]1CC[C@H](CN(C)C)CC1
In short: as §1

[3] = compound: CC(C)(C)Cn1c(N)nc2ccc(-c3[nH]c(C(C)(C)C)nc3-c3ccc(F)cc3)nc21 [ralimetinib]
In short: as §1

[4] = compound: CC(C)(O)CC(=O)NCCn1ccc2ncnc(Nc3ccc(Oc4cccc(C(F)(F)F)c4)c(Cl)c3)c21
In short: as §1

[5] = compound: CC(C)C1=C2N=C(C=C(N2N=C1)NCC3=CC=CC=C3)NCCCCCCN
In short: as §1

[6] = compound: CC1=C(C(CC(=O)N1)C2=CC=C(C=C2)C(F)(F)F)C(=O)NC3=C(C=C4C(=C3)C=NN4)F
In short: as §1

[7] = compound: CC1=C(C2=C(C=C1)C(=O)C3=CC=CC=C3N2CCCN)C
In short: as §1

[8] = compound: CC1=C(C=C(C=C1)NC(=O)C2=CC(=CC=C2)C(C)(C)C#N)NC3=CC4=C(C=C3)N=CN(C4=O)C
In short: as §1

[9] = compound: CC1=C(C=C(C=C1)NC(=O)C2=CC(=CC=C2)N(C)C)NC(=O)C3=CC=C(C=C3)O
In short: as §1

[10] = compound: CC1=CC=C(C=C1)SC2=C3C=C(SC3=CN=C2)C(=O)N
In short: as §1

Chain of UniProt Q9NQZ2 (Q9NQZ2 whole entry, looked up): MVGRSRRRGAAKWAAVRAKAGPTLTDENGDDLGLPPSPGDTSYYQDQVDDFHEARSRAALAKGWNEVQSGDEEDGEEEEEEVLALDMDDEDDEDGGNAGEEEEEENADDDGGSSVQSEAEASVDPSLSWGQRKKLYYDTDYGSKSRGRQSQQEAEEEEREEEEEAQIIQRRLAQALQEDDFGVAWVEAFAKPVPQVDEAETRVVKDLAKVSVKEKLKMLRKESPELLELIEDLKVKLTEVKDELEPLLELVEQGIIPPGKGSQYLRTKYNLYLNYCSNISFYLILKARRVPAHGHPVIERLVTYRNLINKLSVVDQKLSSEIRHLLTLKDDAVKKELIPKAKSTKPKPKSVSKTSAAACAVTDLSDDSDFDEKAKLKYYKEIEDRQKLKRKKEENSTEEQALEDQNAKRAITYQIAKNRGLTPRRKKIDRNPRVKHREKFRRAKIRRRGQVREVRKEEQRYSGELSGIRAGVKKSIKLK
Chain of UniProt Q96JH7 (Q96JH7 whole entry, looked up): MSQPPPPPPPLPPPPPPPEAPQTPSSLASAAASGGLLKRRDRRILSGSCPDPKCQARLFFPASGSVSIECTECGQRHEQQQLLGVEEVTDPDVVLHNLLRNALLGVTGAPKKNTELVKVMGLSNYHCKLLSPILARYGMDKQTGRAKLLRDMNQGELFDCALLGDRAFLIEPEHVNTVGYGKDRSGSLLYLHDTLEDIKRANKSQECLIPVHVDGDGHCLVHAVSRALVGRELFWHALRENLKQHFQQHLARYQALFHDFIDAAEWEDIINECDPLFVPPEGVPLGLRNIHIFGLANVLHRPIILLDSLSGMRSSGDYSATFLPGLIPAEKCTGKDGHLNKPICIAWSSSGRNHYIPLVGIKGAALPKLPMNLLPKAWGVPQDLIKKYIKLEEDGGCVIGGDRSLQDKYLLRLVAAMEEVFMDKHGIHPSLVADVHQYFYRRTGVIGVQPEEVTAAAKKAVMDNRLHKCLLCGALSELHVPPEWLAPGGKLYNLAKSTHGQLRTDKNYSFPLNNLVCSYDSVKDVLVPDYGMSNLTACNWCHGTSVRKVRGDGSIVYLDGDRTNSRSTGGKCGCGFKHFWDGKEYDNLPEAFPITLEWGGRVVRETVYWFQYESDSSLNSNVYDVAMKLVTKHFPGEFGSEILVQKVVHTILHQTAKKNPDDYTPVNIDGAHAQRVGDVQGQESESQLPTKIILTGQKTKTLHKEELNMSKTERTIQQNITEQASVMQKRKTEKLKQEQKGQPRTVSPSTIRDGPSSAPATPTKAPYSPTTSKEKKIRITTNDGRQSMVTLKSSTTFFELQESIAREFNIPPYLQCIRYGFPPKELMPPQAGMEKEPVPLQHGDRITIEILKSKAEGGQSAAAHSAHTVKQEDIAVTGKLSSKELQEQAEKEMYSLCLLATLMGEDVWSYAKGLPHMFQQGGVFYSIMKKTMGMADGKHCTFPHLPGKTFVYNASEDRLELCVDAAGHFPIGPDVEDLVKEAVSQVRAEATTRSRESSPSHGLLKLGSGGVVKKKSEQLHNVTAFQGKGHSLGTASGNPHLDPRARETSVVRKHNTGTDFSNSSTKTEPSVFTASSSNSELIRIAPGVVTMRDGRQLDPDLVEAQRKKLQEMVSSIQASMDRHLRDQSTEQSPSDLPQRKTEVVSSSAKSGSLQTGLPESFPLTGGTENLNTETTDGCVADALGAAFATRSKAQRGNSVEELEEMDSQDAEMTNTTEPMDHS
Chain of UniProt Q9ULU4 (Q9ULU4 whole entry, looked up): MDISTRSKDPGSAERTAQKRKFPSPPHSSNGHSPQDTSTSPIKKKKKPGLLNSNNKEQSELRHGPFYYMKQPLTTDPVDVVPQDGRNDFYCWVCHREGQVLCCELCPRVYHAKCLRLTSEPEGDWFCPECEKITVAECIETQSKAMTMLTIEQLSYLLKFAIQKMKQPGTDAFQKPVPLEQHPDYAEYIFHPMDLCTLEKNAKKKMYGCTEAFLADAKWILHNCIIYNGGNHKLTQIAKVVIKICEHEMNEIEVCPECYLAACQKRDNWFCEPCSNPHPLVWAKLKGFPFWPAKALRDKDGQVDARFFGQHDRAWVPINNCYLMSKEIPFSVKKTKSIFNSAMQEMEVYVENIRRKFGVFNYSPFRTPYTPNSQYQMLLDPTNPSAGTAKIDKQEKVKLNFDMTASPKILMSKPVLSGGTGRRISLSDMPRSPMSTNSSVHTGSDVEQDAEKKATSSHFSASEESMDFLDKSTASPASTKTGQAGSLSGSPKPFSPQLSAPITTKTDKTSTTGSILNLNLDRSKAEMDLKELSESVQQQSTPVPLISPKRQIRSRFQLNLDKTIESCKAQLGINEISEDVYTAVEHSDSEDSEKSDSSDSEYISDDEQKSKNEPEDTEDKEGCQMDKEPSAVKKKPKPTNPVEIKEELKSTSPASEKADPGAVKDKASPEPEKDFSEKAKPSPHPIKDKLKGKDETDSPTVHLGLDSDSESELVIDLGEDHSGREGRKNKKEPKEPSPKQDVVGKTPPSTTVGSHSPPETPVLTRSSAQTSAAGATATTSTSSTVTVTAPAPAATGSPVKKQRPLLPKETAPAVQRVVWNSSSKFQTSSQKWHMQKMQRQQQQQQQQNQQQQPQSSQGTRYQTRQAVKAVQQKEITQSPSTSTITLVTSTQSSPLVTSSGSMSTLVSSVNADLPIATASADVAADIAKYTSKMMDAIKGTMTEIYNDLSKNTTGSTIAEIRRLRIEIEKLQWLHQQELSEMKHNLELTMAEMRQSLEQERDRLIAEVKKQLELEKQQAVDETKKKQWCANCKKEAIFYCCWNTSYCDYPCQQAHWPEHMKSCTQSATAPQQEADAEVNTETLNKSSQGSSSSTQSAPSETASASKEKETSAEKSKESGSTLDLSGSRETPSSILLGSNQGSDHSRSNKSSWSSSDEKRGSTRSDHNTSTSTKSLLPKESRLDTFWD
Chain of UniProt Q86U90 (Q86U90 whole entry, looked up): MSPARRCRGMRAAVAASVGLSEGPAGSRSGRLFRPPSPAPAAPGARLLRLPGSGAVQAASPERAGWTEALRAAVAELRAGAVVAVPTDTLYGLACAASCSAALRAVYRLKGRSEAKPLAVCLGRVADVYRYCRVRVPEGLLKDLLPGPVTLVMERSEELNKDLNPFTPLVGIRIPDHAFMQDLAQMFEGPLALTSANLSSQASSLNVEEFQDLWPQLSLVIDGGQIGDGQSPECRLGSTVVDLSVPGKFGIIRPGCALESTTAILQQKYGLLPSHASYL
Chain of UniProt O75717 (O75717 whole entry, looked up): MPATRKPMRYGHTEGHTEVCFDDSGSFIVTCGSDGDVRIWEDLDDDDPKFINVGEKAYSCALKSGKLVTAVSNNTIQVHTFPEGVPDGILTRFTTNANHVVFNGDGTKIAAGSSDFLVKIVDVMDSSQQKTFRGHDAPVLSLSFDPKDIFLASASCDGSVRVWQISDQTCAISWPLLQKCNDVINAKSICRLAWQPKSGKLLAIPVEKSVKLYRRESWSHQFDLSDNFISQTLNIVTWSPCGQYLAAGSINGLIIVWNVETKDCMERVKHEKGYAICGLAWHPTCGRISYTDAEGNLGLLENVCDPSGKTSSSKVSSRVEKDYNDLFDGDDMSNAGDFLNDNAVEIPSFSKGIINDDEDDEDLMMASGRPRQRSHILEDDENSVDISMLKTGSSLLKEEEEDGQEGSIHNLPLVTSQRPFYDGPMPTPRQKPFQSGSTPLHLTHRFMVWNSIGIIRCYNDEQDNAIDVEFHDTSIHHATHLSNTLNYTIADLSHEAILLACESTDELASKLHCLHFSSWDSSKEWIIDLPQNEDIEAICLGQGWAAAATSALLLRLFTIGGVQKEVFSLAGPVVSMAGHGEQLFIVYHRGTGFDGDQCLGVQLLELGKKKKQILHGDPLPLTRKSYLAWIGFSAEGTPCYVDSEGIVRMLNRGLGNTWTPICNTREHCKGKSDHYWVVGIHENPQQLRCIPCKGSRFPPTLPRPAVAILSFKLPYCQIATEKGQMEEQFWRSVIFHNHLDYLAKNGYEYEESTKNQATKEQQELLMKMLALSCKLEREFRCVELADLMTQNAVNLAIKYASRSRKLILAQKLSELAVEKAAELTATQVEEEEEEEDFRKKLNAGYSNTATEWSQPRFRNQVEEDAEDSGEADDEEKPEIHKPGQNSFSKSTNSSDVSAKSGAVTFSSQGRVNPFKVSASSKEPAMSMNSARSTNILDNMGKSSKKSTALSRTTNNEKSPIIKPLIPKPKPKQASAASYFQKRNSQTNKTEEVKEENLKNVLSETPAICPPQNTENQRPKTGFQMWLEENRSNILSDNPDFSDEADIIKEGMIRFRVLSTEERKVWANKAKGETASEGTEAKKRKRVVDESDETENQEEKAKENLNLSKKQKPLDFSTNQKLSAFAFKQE
Chain of UniProt Q9UN37 (Q9UN37 whole entry, looked up): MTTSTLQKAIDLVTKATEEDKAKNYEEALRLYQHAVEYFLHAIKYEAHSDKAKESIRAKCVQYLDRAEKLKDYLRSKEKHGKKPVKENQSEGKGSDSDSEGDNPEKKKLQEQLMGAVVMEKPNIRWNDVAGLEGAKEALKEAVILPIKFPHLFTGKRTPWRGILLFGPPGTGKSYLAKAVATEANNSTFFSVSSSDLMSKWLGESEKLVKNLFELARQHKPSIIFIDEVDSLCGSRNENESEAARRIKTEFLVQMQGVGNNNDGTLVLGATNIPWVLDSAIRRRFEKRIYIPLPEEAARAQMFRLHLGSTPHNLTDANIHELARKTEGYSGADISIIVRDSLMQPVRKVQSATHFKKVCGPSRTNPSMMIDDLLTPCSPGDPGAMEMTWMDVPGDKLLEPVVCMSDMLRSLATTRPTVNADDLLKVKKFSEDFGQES
Chain of UniProt A8MPS7 (A8MPS7 whole entry, looked up): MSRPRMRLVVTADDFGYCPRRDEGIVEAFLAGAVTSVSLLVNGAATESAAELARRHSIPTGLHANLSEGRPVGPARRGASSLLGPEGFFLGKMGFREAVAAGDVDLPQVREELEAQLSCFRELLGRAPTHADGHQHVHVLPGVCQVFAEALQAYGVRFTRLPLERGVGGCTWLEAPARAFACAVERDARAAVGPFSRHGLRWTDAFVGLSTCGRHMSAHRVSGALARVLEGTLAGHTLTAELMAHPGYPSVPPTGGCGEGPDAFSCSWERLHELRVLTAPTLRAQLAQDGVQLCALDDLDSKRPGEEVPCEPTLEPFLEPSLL

| Target | log2 fold change [1] | log2 fold change [2] | log2 fold change [3] | log2 fold change [4] | log2 fold change [5] | log2 fold change [6] | log2 fold change [7] | log2 fold change [8] | log2 fold change [9] | log2 fold change [10] |
| --- | --- | --- | --- | --- | --- | --- | --- | --- | --- | --- |
| YDJC (UniProt A8MPS7) | 0.024 | 0.023 | -0.015 | -0.064 | -0.028 | 0.052 | -0.034 | 0.011 | 0.022 | 0.021 |
| ZDHHC18 (UniProt Q9NUE0) | -0.103 | 0.057 | 0.093 | -0.017 | -0.137 | 0.019 | 0.209 | -0.022 | 0.073 | -0.01 |
| ZC3HC1 (UniProt Q86WB0) | -0.021 | 0.013 | 0.033 | -0.004 | -0.003 | 0.012 | 0.004 | -0.002 | 0.006 | 0.013 |
| VARS (UniProt P26640) | 0.015 | -0.003 | 0.042 | 0.018 | 0.032 | 0.006 | -0.047 | 0.001 | 0.041 | 0.035 |
| UQCRC2 (UniProt P22695) | -0.022 | 0.001 | 0.005 | -0.04 | -0.005 | -0.001 | 0.012 | 0.029 | 0.003 | -0.013 |
| USP48 (UniProt Q86UV5) | -0.028 | -0.224 | -0.038 | 0.031 | -0.009 | 0.018 | 0 | -0.039 | 0.041 | -0.227 |
| ZMYM4 (UniProt Q5VZL5) | -0.079 | -0.004 | 0.055 | -0.025 | 0.051 | 0.026 | -0.089 | -0.011 | -0.012 | -0.001 |
| UTP3 (UniProt Q9NQZ2) | 0.053 | 0.001 | 0.055 | -0.051 | -0.058 | 0.026 | -0.123 | -0.016 | -0.023 | -0.018 |
| VCPIP1 (UniProt Q96JH7) | 0.002 | 0.01 | 0.009 | 0.011 | -0.029 | -0.021 | -0.05 | -0.007 | 0.048 | -0.017 |
| YRDC (UniProt Q86U90) | 0.01 | -0.002 | 0.025 | -0.012 | 0.027 | -0.006 | -0.015 | 0.021 | 0.007 | 0.008 |
| YTHDF3 (UniProt Q7Z739) | -0.026 | 0.066 | -0.014 | -0.033 | 0.008 | 0.017 | 0.074 | -0.334 (active) | 0.009 | 0.096 |
| XPOT (UniProt O43592) | -0.012 | 0.009 | 0.006 | -0.038 | -0.014 | 0 | 0.013 | 0.016 | 0.007 | 0.018 |
| YES1 (UniProt P07947) | 0.988 (active) | -0.012 | -0.259 | 0.511 (active) | 0.061 | 0.2 | 0.044 | 0.192 | -0.005 | -0.131 |
| ZNF598 isoform 3 (UniProt Q86UK7) | 0.032 | -0.007 | -0.001 | -0.017 | 0.013 | 0.019 | 0.005 | -0.001 | -0.004 | 0 |
| WDHD1 (UniProt O75717) | 0.024 | -0.002 | 0.005 | -0.01 | -0.027 | 0.007 | -0.002 | -0.002 | 0.016 | -0.005 |
| VPS4A (UniProt Q9UN37) | 0.001 | 0 | 0.013 | 0.035 | 0 | -0.035 | -0.046 | -0.039 | 0.045 | 0.025 |
| ZNF845 (UniProt Q96IR2) | 0.087 | -0.039 | 0.093 | 0 | -0.061 | -0.047 | 0.072 | 0.005 | -0.012 | -0.109 |
| ZMYND8 isoform 19 (UniProt Q9ULU4) | 0.111 | -0.02 | 0.047 | 0.007 | 0.002 | 0.007 | 0.027 | 0.02 | 0.011 | 0.037 |
| ZNF318 (UniProt Q5VUA4) | 0.022 | -0.043 | 0.029 | -0.06 | 0.014 | 0.023 | 0.038 | -0.036 | 0.046 | 0.083 |
| ZNHIT6 (UniProt Q9NWK9) | -0.01 | -0.097 | -0.032 | 0.005 | 0.001 | 0.036 | -0.02 | 0.032 | 0.018 | -0.029 |
| VPS39 (UniProt Q96JC1) | 0 | 0.021 | -0.012 | -0.056 | -0.004 | 0.014 | 0 | 0.016 | -0.014 | -0.005 |
| UNC13D (UniProt Q70J99) | -0.043 | -0.005 | 0.031 | -0.014 | 0.018 | 0.016 | 0.015 | 0.012 | 0.025 | -0.015 |
| VAV3 isoform 4 (UniProt Q9UKW4) | 0.068 | -0.109 | -0.049 | -0.013 | -0.028 | -0.013 | 0.085 | -0.03 | -0.026 | 0.058 |
| YLPM1 (UniProt P49750) | 0.028 | -0.044 | -0.002 | 0.022 | -0.006 | 0.301 (active) | -0.031 | -0.017 | 0 | -0.046 |
| XPO5 (UniProt Q9HAV4) | -0.041 | 0.003 | 0 | -0.043 | -0.039 | -0.014 | -0.01 | -0.004 | 0.043 | -0.01 |
